Screening results: PubChem BioAssay, Broad Institute
aSyn 5UTR act: Activators working through SNCA 5'UTR binding (MLPCN) | alpha-synuclein 5'UTR reporter, activators screen | activity score, % (tested at 7.5 µM), hits read low | 300,000 compounds, 7.1% hits | AID 1814; in the data active means activity score below about -60%
Active calls of the source: *. Only a sample is shown.

SMILES | aSyn 5UTR act
COC(=O)c1cccc(N/C=C(\[N+](=O)[O-])S(=O)(=O)c2ccccc2)c1 | -62*
Cc1ccc(C)c(NC(=S)NC(NC(=O)Cc2cccc3ccccc23)C(Cl)(Cl)Cl)c1 (stereo unspecified) | 112
CC(=O)Nc1cccc(NC(=O)C(=O)Nc2ccc3c(c2)N(C(=O)C2CC2)CCC3)c1 | -92*
Cc1ccc(/C=N/N2CCN(c3ccccc3)CC2)cc1 | -100*
COc1ccc(C2CC(c3ccccc3OC(C)=O)=NN2C(C)=O)cc1 (stereo unspecified) | -79*
Cc1cc(N2CCCC2)c(F)cc1/C=C\[N+](=O)[O-] | -79*
CCOC(=O)Nc1ccc(Cc2ccncc2)cc1 | -63*
BrC(=C\c1ccccc1)/C=N/N1CCN(c2ccccn2)CC1 | -70*
O=Cc1c(OCc2ccccc2)ccc2ccccc12 | -131*
O=C(CCc1ccc(S(=O)(=O)N2CCOCC2)cc1)OCc1nc2ccccc2s1 | -85*
COc1ccccc1C(=O)NNC(=O)c1ccccc1F | -97*
CCn1nc(C)c(C(=O)Nc2cc(Oc3cc(C)cc(C)c3)cc([N+](=O)[O-])c2)c1C | 50
COc1ccccc1/C=C/C(=O)NCCC1=CCCCC1 | -150*
CC(=O)n1nc(-c2ccco2)nc1SCc1ccccc1 | -89*
O=C(CSc1nnnn1Cc1ccccc1)c1ccccc1 | -67*
CCOC(=O)c1sc(=NC(=O)c2ccccc2Br)n(C)c1C | -101*
Cc1ccccc1OCc1nc2ccccc2c(=O)n1N | -113*
CCOC(=O)C1(Cc2cccc(OC)c2)CCCN(C(=O)c2cc(C)[nH]n2)C1 (stereo unspecified) | -130*
CCCn1c(=N)c(C(=O)NC2CCCC2)cc2c(=O)n3cccc(C)c3nc21 | -67*
Nn1c(SCc2ccccc2)nnc1-c1ccccn1 | -70*
CCOc1ccc(NC(=S)NCc2nc3ccccc3[nH]2)cc1 | -69*
COc1ccc(Nc2oc(COc3ccc(Cl)cc3)nc2C#N)cc1 | 91
Cc1ccc(-c2cn3cccnc3n2)cc1 | -119*
CC(C)CC(NC(=O)c1ccc(Cl)cc1)C(=O)OCC(=O)c1ccc2c(c1)NC(=O)CO2 (stereo unspecified) | 96
Cc1cc(Cl)ccc1OCC(=O)Nc1ccccc1CO | -81*
SMILES | aSyn 5UTR act
COc1ccc(/C=C/c2cc(C(=O)O)c3ccccc3n2)cc1 | 81
Cn1cccc1C(=O)OCc1csc(-c2ccccc2)n1 | -112*
N/C(=N\OC(=O)c1ccc(F)cc1)c1ccccc1 | -298*
CCOC(=O)C(C)On1c(-c2ccccc2)nc2ccc([N+](=O)[O-])cc21 (stereo unspecified) | -192*
CCn1c(C)nc2cc(C(=O)N/N=C(\C)c3ccc(OC)cc3O)ccc21 | 84
Cc1ccc(-n2nc(C)c3c2OC(N)=C(C#N)C3c2cccs2)cc1 (stereo unspecified) | -91*
N/C(=N\OC(=O)c1ccccc1)c1ccncc1 | -122*
CCOC(=O)COc1ccccc1C1Nc2ccccc2C(=O)N1c1cccc(Cl)c1 (stereo unspecified) | -107*
COc1ccc(Cc2nc(-c3ccccc3)no2)cc1 | -176*
Cc1ccc(-c2nc3cccnc3s2)cc1NS(C)(=O)=O | -186*
Cn1cnc2cc(NC(=O)c3cccs3)ccc21 | -97*
CCn1cnc2sc(C(=O)Oc3cccc(C)c3)c(C)c2c1=O | -67*
Cc1ccc(C)c(NC(=O)c2cc(-c3cc(C)c(C)cc3O)n[nH]2)c1 | -233*
CC(C)Oc1cccc(C(=O)NC(=S)Nc2cccnc2)c1 | -114*
CCC1CCCCN1C(=O)CSc1nnc(-c2cccs2)o1 (stereo unspecified) | -74*
CCn1c(NC(=S)Nc2ccccc2)nc2ccccc21 | -106*
Cc1ccc(S(=O)(=O)NCc2ccccc2)cc1C(=O)NC1CCC(C)CC1 (stereo unspecified) | -64*
COc1cccc(Nc2nc3ccccc3n3nnnc23)c1 | -65*
C#CC[N+](C)(C)CCCCCCCCCCCC | 77
Cc1ccc(C2=NNC3(CCOC(C)(C)C3)S2)cc1 (stereo unspecified) | -164*
COc1ccc(C(=O)/C=C/c2cc(C(=O)O)cc3c2OCOC3)c(O)c1 | -75*
COc1ccc(NS(=O)(=O)c2cc(C)ccc2C)cc1 | -67*
N#C/C(=C\c1ccc(-c2nc3ccccc3s2)o1)C(N)=O | -71*
Cc1ccc(/C=N/NC(=O)c2ccc(Br)o2)s1 | -111*
COc1ccc(NC(=O)C(=O)NCC2CCCN2S(=O)(=O)c2ccc(C)cc2)cc1 (stereo unspecified) | 91
SMILES | aSyn 5UTR act
Cc1c(C)c2ccc(OCC(=O)Nc3nccs3)cc2oc1=O | 66
CN(C)/C=C1\C(=O)N(c2ccc(Cl)c(Cl)c2)CS1(=O)=O | -81*
Brc1c(CSc2nc3ccccc3o2)nc2ncccn12 | -118*
COc1ccc(NC(=O)CN(C)C(=O)/C=C/c2ccc(S(=O)(=O)N3CCCCCC3)cc2)cc1 | 59
Cc1ccc(OCC(=O)O/N=C(\N)c2ccncc2)cc1C | -129*
CCCc1cc(=O)n2[nH]c(-c3ccc(C)cc3)cc2n1 | -129*
Clc1ccc(Nc2ccc(NCc3ccccc3)nn2)cc1 | -72*
Oc1ccc(-c2csc(Nc3ncccn3)n2)cc1 | -154*
O=C(Nc1ccccc1)Nc1ccc2ccccc2n1 | -89*
C(#Cc1ccccc1)Cn1nnc2ccccc21 | -98*
Nc1ccccc1C#CC(=O)c1ccccc1 | -90*
CC(C)(C)Cc1nc(-c2ccccn2)no1 | -99*
COc1ccccc1Cn1nnc2c(=O)[nH]c(C3CCN(C(=O)c4ccccc4Cl)CC3)nc21 | 60
COc1ccc(/C=C/C(=O)CCC(=O)O)cc1 | -78*
Cc1cccc(C(=O)Nc2ccc(N3CCN(S(C)(=O)=O)CC3)cc2)c1 | -84*
COc1ccc(OCc2cc(C(=O)N3CCCN(C(C)=O)CC3)no2)c(Cl)c1 | -75*
COc1ccc(S(=O)(=O)N[C@@H](C)C(=O)OCC(=O)Nc2cc3oc4ccccc4c3cc2OC)cc1 | -129*
COc1cc(/C=N/NC(=O)Nc2ccccc2)ccc1OC(C)=O | -188*
CCCN(CCC)S(=O)(=O)c1ccc(C(=O)Nc2nnc(-c3cc(OC)cc(OC)c3)o2)cc1 | 82
CN=C(c1ccc(C)cc1)n1c(=S)nc(-c2ccc(C)cc2)n(C)c1=S | -149*
Cc1cc(C)c2nc(-n3nc(C)cc3N)cc(C)c2c1 | -162*
Cc1cccc(/C=N/NC(=O)Cc2cccs2)c1 | -74*
C/C(CC(=O)Nc1ccc(Cl)cc1C(F)(F)F)=N\NC(=O)c1cccs1 | -106*
CC(=O)c1ccc(Nc2nc(-c3cccnc3)cs2)cc1 | -130*
Cn1nccc1C(=O)Nc1sc2c(c1C#N)CCCC2 | -100*
SMILES | aSyn 5UTR act
O=C(CSc1nccn1-c1ncc(C(F)(F)F)cc1Cl)c1ccc(Cl)cc1 | -127*
Cc1ccc2nc(NC(=O)CSCc3ccccc3)sc2c1 | -79*
COc1ccc(C(=O)/C=C/c2ccccc2)c(O)c1 | -111*
CC(=O)Nc1cc[n+](C(C)C(=O)c2ccc(Cl)cc2)cc1 (stereo unspecified) | 51
CSc1ccccc1NC(=O)c1ccc(CN2CCOCC2)cc1 | -97*
Cc1cc(C(=O)NCc2csc(-c3ccccc3)n2)no1 | -82*
CCOC(=O)C1(Cc2cccc(OC)c2)CCCN(C(=O)CCN2CCCO2)C1 (stereo unspecified) | -112*
Cc1nnc(SCC(=O)Nc2nsc(-c3ccc(C(C)(C)C)cc3)n2)s1 | -70*
CC1=C/C(=N\NC(=S)NCCc2ccccc2)CC(C)(C)C1 | -80*
c1cncc(C2Nc3ccccc3-c3nc4ccccc4n32)c1 (stereo unspecified) | -92*
Cc1ccc(CN2CCN(CC(=O)N/N=C/c3ccccc3F)CC2)cc1 | -63*
COc1cc2oc3ccccc3c(=O)c2cc1OC | -120*
CCCSc1nnc(NC(=O)c2ccco2)s1 | -81*
COc1cc(/C=C2\CC(C(C)(C)C)C/C(=C\c3cc(OC)c(OC)c(OC)c3)C2=O)cc(OC)c1OC (stereo unspecified) | 80
Cc1cc(N/N=C/c2ccccc2O)c2ccccc2n1 | -113*
CCn1cnc2sc(-c3ccccc3)cc2c1=O | -130*
COc1ccc2c(c1)CCc1c(C(=O)N3CCCc4ccccc43)noc1-2 | -66*
